Test [1] in a line: Cellular viability qHTS for adrenocortical cancer (ACC) cell line SW-13 (AID 1963989). Further: nearly all actives have a fitted effect of over 65% in size.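 On activity (max response): cells grown in serum-free medium with ITS supplement; on the % scale 0 is the no-effect control and ±100 the full control effect.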 The settings on record: SW-13 ACC cells viability, CellTiter-Glo, 48 h; activity (max response): stronger effect = lower value. A digest of the protocol:
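48 h treatment, SW-13 in ITS/DMEM serum-free; doses up to 46 uM; readout CellTiter-Glo luminescence; curve fit four-parameter logistic.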
For orientation: In qHTS, concentration-response curves come from the screen itself.

Test [2] is described as follows: Cellular viability qHTS for adrenocortical cancer (ACC) cell line NCI-H295R (AID 1963990). Further: nearly all actives have a fitted effect of over 60% in size.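 On activity change, negative = viability loss: 0% = DMSO only wells and -100% = full killing with cytotoxic reference compound.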 A digest of the protocol: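 Compound titrations (up to 46 uM final) are applied to NCI-H295R cultures for 48 h at 37C. Viable cell number is estimated by CellTiter-Glo signal, normalised to DMSO and doxorubicin controls.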

Where “and” joins values, the source holds several entries; their conditions need not be identical. Identical values can stand only once. Inconclusive results are not listed. A number with no mark means an inactive call. Calls of active or inactive are those of the source. The call rests on the fitted dose curve; in most records, active means well fitted cell-killing curve with a large enough effect; inconclusive means small, poorly fitted or top-dose-only effect; inactive means flat fitted curve, though single readings scatter.
Potency means the concentration at half of the fitted maximal effect.

As for `CC(C)(CO)n1cc(C(=O)c2cncc(NC(=O)Cc3ccc(Cl)cn3)c2)c2cnc(N)nc21`, the activity (max response) in test [1] was -13.5%. For the same molecule, the Potency entry in test [2] was “inactive”.

Consider `COc1ccccc1OCC1CNC(=O)O1` (centres undefined), for which the activity (max response) in test [1] is 12.9%. The Potency result in test [2] is “inactive”.

Regarding `Cc1ccccc1C(=O)N1CC/C(=N\OS(=O)(=O)O)c2ccc(Cl)cc21`, the activity (max response) in test [1] is 5.63%. Besides, the Potency entry in test [2] was “inactive”.

For `CC(CNC1CCCCC1)OC(=O)c1ccccc1` (centres undefined), the activity (max response) in test [1] is -5.58%. The Potency entry in test [2] is “inactive”.

For the molecule `CN1C(=O)N(c2cc(Cl)cc(Cl)c2)C(=O)[C@]12CN(Cc1cc(C(=O)O)cs1)C[C@H]2c1ccc(C#N)cc1`, the activity (max response) in test [1] is -17%. The Potency entry in test [2] was “inactive”.

In the case of `COc1ccnc2c1CCCCC2S(=O)c1nc2ccccc2[nH]1` (centres undefined), in test [1], the activity (max response) was 4.45%. Moreover, the Potency entry in test [2] is “inactive”.

With `N#Cc1ccc(N(Cc2ccc(Br)cc2)n2cnnc2)cc1`, the activity (max response) in test [1] is -0.886%. In addition, the Potency entry in test [2] was “inactive”.

Turning to `CC(=O)[C@@]1(O)CC[C@H]2[C@@H]3C[C@H](C)C4=CC(=O)CC[C@]4(C)[C@H]3CC[C@@]21C`, the activity (max response) in test [1] is -1.82%. Further, the Potency result in test [2] was “inactive”.

As for `c1cnc(N2CCN(Cc3ccc4c(c3)OCO4)CC2)nc1`, the activity (max response) in test [1] was 6.56%. Besides, the Potency result in test [2] was “inactive”.

Consider `c1ccc(CCNc2nc(-c3ccccc3)cs2)cc1`, for which, in test [1], the activity (max response) is -5.01%. In addition, the Potency entry in test [2] is “inactive”.

For the molecule `CCCC(=O)OC[C@@H](OC(=O)CCC)[C@@H](OC(=O)CCC)[C@H](Cn1c2nc(=O)[nH]c(=O)c-2nc2cc(C)c(C)cc21)OC(=O)CCC`, the activity (max response) in test [1] is -8.77%. For the same molecule, the Potency result in test [2] is “inactive”.

As for `N[C@@H](CCC(=O)O)C(=O)N[C@@H](Cc1c[nH]c2ccccc12)C(=O)O`, the activity (max response) in test [1] is 9.67%. Further, the Potency result in test [2] is “inactive”.

In the case of `Fc1ccc(C(c2ccc(F)cc2)N2CCNCC2)cc1`, in test [1], the activity (max response) is 4.07%. The Potency entry in test [2] is “inactive”.

`CCC(=O)O[C@]1(C(=O)CO)CC[C@H]2[C@@H]3CCC4=CC(=O)CC[C@]4(C)[C@H]3CC[C@@]21C`: the activity (max response) in test [1] is 7.43%. Besides, the Potency entry in test [2] was “inactive”.

For `N#C[C@@H]1C[C@@H]2C[C@@H]2N1C(=O)[C@@H](N)C12CC3CC(CC(O)(C3)C1)C2`, in test [1], the activity (max response) was 7.26%. In addition, in test [2], the Potency entry is “inactive”.

In the case of `CCC(=O)O[C@]1(C(=O)COC)[C@@H](C)C[C@H]2[C@@H]3CCC4=CC(=O)C=C[C@]4(C)C3(F)[C@@H](O)C[C@@]21C` (some centres undefined), in test [1], the activity (max response) was 1.6%. In test [2], the Potency result was “inactive”.

Take `C[C@]12CC[C@@H]3c4ccc(O)cc4CC[C@H]3[C@@H]1CCC2=O`: the activity (max response) in test [1] was -14.1%. The Potency entry in test [2] was “inactive”.

As for `Cc1nnc(SCC2=C(C(=O)O)N3C(=O)[C@@H](NC(=O)Cn4cnnn4)[C@H]3SC2)s1`, the activity (max response) in test [1] is 10%. Also, the Potency result in test [2] is “inactive”.

Regarding `Cc1cc(-c2ccccc2)nnc1NCCN1CCOCC1`, in test [1], the activity (max response) is -11%. Further, the Potency result in test [2] is “inactive”.

On to `C/C(=C\C(=O)Nc1ccccc1C(=O)O)c1ccc2ccccc2c1`, for which the Potency is 12.6 µM (active) in test [1] and 28.2 µM (active) in test [2].

`Fc1ccc(-c2nc(-c3ccccc3F)[nH]c2-c2ccncc2)cc1`: the activity (max response) in test [1] is -20.2%. Moreover, in test [2], the Potency entry was “inactive”.

Consider `C=C[C@@]1(C)CC(=O)[C@]2(O)[C@@]3(C)[C@@H](O)CCC(C)(C)[C@@H]3[C@H](O)[C@H](OC(C)=O)[C@@]2(C)O1`, for which the activity (max response) in test [1] is 4.29%. For the same molecule, the Potency result in test [2] is “inactive”.

For the molecule `CCCCCCCCCCC[C@@H](C[C@@H]1OC(=O)[C@H]1CCCCCC)OC(=O)[C@H](CC(C)C)NC=O`, the activity (max response) in test [1] was 4.97%. The Potency result in test [2] was “inactive”.

Regarding `CCS(=O)(=O)c1ccc2oc(-c3ccc4ccccc4c3)nc2c1`, in test [1], the activity (max response) is 1.49%. In addition, in test [2], the Potency result is “inactive”.

`CN1CCC(=C2c3ccccc3CCc3cccnc32)CC1`: in test [1], the activity (max response) is 5.98%. Also, the Potency result in test [2] is “inactive”.

As for `Cn1cc(-c2nc(N[C@@H]3CCCC[C@@H]3N)c(F)c3c2C(=O)NC3)cn1`, the activity (max response) in test [1] is 8.72%. In addition, the activity change, negative = viability loss in test [2] is 0.124% [at 3.81 µM].

On to `CN1CCN(C2=Nc3ccccc3Sc3ccc(Cl)cc32)CC1`, for which, in test [1], the activity (max response) is -24.6%. Further, in test [2], the Potency entry was “inactive”.

For the molecule `COc1cccc2c1C(=O)c1c(O)c3c(c(O)c1C2=O)C[C@@](O)(C(C)=O)C[C@@H]3O[C@H]1C[C@H](N)[C@H](O)[C@H](C)O1`, the Potency in test [1] was 51.7 nM (active) and 501 nM (active); in test [2], 461 nM (active) and 2.24 µM (active).

Take `C=CC(=O)N1C[C@H](Nc2ncnc3[nH]ccc23)CC[C@@H]1C`: the activity (max response) in test [1] was -23.7%. Also, the Potency result in test [2] was “inactive”.

Consider `O=C(c1cc(O)c(O)c(O)c1)c1ccc(O)c(O)c1O`, for which the activity (max response) in test [1] is 4.03%. Besides, the Potency entry in test [2] is “inactive”.

`CN(CC1(C)CCCO1)S(=O)(=O)c1ccc(Cl)c(S(N)(=O)=O)c1` (centres undefined): the activity (max response) in test [1] was 13.7%. Moreover, the Potency result in test [2] is “inactive”.

Consider `CCn1nc(C(=O)O)c(=O)c2cc3c(cc21)OCO3`, for which the activity (max response) in test [1] is 1.15%. In test [2], the Potency result is “inactive”.

The values above are taken from PubChem BioAssay (NCATS).
